# Experimental data published in the supplement of paper PMC10849652.
# Targets with a hit are over-represented here; the source holds about 7,900 in all. About 0.6% of all pairs of compound and target were hits. Unmarked numbers belong to inactive results.
# Columns and labels:
# Assay in all cases: log2 fold change, soluble protein after heating vs DMSO (PISA); higher = thermal stabilisation; K562 cells, 10 uM, 30 min; active = over 0.2 and 3.5 SD of the protein, either way, in both replicates (recomputed)
# saracatinib = compound: CN1CCN(CCOc2cc(OC3CCOCC3)c3c(Nc4c(Cl)ccc5c4OCO5)ncnc3c2)CC1 [saracatinib]
# Method in brief: (§1)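 Values are thermal stability changes relative to control samples and are taken from duplicates. They are stated as log2 fold changes. Before quantification by TMTpro 16plex LC-MS/MS with equalised channel sums, K562 cells at 2×10^6 cells/mL were treated with 10 μM compound for 30 min, heated in aliquots for 3 min across 48°C-58°C, pooled, extracted in PBS with 0.5% NP-40 at 4°C, and centrifuged at 21,000xg for 90 min to give the soluble supernatant.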
# sotrastaurin = compound: CN1CCN(c2nc(C3=C(c4c[nH]c5ccccc45)C(=O)NC3=O)c3ccccc3n2)CC1 [sotrastaurin]
# Method in brief: as §1
# alvocidib = compound: CN1CC[C@H](c2c(O)cc(O)c3c(=O)cc(-c4ccccc4Cl)oc23)[C@H](O)C1 [alvocidib]
# Method in brief: as §1
# Tubastatin A = compound: CN1CCc2c(c3ccccc3n2Cc2ccc(C(=O)NO)cc2)C1 [Tubastatin A]
# Method in brief: as §1
# [1] = compound: CNC(=O)C1=CC=CC=C1NC2=NC(=NC=C2Cl)NC3=C(C=C(C=C3)N4CCOCC4)OC
# Method in brief: as §1
# defactinib = compound: CNC(=O)c1ccc(Nc2ncc(C(F)(F)F)c(NCc3nccnc3N(C)S(C)(=O)=O)n2)cc1 [defactinib]
# Method in brief: as §1
# rucaparib = compound: CNCc1ccc(-c2[nH]c3cc(F)cc4c3c2CCNC4=O)cc1 [rucaparib]
# Method in brief: as §1
# [2] = compound: CNc1nc(-c2ccc3c(N)n[nH]c3c2)cc(N2C[C@@H](C(=O)NC3CCCCC3)CC[C@H]2C)n1
# Method in brief: as §1
# encorafenib = compound: COC(=O)N[C@@H](C)CNc1nccc(-c2cn(C(C)C)nc2-c2cc(Cl)cc(NS(C)(=O)=O)c2F)n1 [encorafenib]
# Method in brief: as §1
# [3] = compound: COC(=O)[C@H](CCSC)NC(=O)C1=C(C=C(C=C1)NC[C@H](CS)N)C2=CC=CC=C2
# Method in brief: as §1
# Chain of UniProt P09211 (P09211 whole entry, looked up): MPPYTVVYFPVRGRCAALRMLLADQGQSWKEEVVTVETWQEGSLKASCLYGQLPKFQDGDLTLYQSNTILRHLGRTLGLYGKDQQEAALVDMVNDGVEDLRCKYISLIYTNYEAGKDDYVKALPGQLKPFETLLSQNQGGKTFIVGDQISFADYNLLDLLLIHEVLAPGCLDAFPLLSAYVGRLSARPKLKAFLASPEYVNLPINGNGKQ
# Chain of UniProt P52657 (P52657 whole entry, looked up): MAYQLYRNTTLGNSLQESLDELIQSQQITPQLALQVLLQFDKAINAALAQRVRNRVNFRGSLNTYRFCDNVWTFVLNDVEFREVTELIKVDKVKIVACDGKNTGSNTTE
# Chain of UniProt Q5JWF2 (Q5JWF2 whole entry, looked up): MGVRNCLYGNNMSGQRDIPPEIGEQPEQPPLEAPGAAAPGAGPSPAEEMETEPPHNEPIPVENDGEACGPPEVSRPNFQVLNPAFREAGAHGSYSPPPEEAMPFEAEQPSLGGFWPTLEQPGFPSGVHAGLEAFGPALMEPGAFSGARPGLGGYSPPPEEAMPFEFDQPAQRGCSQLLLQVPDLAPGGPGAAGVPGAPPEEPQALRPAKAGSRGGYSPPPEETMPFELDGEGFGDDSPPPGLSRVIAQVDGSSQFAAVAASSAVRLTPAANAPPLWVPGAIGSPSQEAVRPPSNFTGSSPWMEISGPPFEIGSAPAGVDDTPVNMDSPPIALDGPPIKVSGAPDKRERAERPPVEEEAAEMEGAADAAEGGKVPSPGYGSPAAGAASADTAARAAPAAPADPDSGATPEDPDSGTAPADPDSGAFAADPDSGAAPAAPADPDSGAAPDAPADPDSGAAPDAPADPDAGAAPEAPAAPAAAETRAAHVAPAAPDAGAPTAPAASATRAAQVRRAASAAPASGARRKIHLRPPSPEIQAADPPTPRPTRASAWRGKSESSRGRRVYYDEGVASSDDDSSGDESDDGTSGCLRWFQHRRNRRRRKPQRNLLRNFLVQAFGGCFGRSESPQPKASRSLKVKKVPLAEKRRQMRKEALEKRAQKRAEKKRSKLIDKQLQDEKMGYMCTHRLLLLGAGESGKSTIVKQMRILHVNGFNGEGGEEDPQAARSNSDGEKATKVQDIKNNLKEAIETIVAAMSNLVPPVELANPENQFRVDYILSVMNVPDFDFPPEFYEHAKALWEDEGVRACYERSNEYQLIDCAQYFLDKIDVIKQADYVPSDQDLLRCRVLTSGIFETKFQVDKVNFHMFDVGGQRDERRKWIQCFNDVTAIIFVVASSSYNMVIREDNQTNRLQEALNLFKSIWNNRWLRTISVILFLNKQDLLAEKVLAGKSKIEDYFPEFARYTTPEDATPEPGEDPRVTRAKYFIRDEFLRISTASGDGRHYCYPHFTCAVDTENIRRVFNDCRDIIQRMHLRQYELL
# Chain of UniProt Q12894 (Q12894 whole entry, looked up): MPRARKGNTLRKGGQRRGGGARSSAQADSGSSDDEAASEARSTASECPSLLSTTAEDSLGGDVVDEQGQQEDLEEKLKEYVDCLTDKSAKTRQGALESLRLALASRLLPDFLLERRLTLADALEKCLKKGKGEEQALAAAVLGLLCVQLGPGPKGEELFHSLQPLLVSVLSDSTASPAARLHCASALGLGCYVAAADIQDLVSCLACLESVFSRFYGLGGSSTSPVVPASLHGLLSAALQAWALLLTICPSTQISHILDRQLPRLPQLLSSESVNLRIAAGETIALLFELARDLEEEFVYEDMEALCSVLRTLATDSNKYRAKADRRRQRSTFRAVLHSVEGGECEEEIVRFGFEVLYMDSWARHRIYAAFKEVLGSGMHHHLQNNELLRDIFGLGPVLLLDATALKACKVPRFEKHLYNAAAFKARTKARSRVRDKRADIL
# Chain of UniProt Q7Z4H3 (Q7Z4H3 whole entry, looked up): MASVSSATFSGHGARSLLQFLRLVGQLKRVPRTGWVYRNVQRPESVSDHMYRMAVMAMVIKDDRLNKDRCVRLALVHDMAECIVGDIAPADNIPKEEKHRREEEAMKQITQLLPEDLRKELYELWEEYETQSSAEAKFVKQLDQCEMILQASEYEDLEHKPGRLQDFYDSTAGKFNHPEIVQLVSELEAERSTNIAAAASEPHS
# Chain of UniProt Q9P2H3 (Q9P2H3 whole entry, looked up): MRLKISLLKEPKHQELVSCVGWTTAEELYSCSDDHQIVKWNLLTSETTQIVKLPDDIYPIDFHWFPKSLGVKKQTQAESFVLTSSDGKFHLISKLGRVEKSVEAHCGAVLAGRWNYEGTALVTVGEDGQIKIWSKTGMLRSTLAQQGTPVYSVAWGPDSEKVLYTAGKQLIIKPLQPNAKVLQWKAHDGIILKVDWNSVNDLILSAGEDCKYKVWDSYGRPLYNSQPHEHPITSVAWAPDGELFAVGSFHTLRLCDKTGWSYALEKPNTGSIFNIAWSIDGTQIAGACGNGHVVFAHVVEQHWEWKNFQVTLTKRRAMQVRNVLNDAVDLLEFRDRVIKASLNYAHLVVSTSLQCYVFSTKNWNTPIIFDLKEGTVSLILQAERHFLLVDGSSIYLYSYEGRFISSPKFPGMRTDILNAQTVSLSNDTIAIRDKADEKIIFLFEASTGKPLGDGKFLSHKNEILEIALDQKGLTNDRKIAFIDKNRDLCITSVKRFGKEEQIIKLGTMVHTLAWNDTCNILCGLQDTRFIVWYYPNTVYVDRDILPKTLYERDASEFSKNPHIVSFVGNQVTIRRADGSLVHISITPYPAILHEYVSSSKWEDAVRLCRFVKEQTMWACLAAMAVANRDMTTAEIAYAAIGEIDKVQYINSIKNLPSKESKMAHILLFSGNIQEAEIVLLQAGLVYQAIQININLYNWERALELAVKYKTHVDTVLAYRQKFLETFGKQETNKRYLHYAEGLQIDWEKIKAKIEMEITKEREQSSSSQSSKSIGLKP
# Chain of UniProt O14929 (O14929 whole entry, looked up): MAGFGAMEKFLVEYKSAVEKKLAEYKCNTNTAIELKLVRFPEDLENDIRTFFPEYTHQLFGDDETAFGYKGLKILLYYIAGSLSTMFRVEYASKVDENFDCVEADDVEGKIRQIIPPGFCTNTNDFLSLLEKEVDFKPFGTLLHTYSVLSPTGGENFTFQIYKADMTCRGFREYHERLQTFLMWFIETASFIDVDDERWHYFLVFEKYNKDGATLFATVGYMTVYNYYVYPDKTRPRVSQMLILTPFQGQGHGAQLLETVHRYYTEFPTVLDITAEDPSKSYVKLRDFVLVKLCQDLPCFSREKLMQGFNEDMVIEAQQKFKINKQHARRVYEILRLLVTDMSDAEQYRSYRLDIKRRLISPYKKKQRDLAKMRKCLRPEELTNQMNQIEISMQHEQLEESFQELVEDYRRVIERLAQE
# Chain of UniProt P63218 (P63218 whole entry, looked up): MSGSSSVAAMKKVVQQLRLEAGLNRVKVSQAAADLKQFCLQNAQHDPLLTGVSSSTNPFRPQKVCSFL
# Chain of UniProt Q92917 (Q92917 whole entry, looked up): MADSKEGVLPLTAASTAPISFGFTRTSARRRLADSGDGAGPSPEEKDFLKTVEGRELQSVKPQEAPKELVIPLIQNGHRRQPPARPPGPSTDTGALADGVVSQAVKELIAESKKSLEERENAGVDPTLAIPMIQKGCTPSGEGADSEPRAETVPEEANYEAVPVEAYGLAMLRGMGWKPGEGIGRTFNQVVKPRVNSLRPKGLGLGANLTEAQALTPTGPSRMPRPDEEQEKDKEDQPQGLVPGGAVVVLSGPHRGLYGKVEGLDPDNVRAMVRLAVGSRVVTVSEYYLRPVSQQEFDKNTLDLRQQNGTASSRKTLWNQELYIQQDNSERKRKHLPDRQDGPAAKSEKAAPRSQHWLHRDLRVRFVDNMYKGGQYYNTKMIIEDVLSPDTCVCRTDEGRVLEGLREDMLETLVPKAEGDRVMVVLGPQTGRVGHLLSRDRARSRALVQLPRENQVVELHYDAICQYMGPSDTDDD
# Chain of UniProt P60520 (P60520 whole entry, looked up): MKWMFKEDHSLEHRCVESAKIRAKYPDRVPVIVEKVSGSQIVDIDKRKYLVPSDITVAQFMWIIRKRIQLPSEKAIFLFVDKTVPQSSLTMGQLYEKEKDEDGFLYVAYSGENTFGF
# Chain of UniProt Q9UQC2 (Q9UQC2 whole entry, looked up): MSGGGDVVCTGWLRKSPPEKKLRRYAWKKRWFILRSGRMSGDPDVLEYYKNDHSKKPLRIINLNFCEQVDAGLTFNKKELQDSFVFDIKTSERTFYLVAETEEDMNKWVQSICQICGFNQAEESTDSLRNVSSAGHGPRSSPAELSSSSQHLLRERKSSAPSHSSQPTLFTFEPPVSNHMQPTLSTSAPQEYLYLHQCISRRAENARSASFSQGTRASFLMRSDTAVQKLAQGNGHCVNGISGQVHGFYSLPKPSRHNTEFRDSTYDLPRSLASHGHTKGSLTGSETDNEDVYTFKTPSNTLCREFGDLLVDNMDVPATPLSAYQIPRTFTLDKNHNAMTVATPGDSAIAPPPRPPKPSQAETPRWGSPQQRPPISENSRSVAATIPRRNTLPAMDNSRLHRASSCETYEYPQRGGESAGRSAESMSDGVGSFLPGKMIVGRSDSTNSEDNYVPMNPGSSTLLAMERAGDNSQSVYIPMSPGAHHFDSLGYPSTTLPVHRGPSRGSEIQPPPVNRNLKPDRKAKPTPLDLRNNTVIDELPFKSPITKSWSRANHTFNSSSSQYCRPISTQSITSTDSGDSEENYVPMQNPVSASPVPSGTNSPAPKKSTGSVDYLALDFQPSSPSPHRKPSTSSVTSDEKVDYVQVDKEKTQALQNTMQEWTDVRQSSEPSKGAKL
# Chain of UniProt O15347 (O15347 whole entry, looked up): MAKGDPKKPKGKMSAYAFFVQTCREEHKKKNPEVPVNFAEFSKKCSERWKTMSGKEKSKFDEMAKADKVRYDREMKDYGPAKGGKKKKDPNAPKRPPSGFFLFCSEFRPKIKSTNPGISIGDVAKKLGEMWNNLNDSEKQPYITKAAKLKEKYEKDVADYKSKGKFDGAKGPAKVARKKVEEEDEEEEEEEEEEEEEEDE
# Chain of UniProt P02008 (P02008 whole entry, looked up): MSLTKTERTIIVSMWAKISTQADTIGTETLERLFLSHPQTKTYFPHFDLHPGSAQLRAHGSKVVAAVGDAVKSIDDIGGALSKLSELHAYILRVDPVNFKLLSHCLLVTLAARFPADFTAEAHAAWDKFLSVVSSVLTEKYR
Target,log2 fold change (saracatinib),log2 fold change (sotrastaurin),log2 fold change (alvocidib),log2 fold change (Tubastatin A),log2 fold change [1],log2 fold change (defactinib),log2 fold change (rucaparib),log2 fold change [2],log2 fold change (encorafenib),log2 fold change [3]
HMGB3 (UniProt O15347),0.05,0.031,-0.022,0,-0.076,0.089,0.008,-0.073,-0.063,0.021
GSTP1 (UniProt P09211),-0.011,0.053,-0.051,-0.015,-0.001,-0.033,-0.046,0.02,-0.007,0.027
HDDC2 (UniProt Q7Z4H3),0.045,0.042,-0.049,0.015,0.007,-0.014,-0.014,0.063,0.014,-0.013
GALNT4 (UniProt Q8N4A0),-0.088,-0.029,-0.033,0.046,-0.063,0.016,-0.079,-0.138,0.04,-0.013
IFRD2 isoform 2 (UniProt Q12894),0.126,0.31,-0.017,-0.272,0.022,0.16,-0.549 (active),-0.095,-0.031,0.026
H3-3A (UniProt P84243),-0.094,-0.356,-0.063,0.203,0.002,0,0.031,0.189,0.034,0.102
HAT1 (UniProt O14929),0.047,-0.058,-0.209,0.036,0.05,-0.139,-0.066,-0.061,0.064,-0.017
GAB2 (UniProt Q9UQC2),-0.164,0.029,-0.053,-0.024,-0.575,-0.194,0.162,-0.137,-0.023,0.116
FKBP4 (UniProt Q02790),-0.048,-0.022,-0.092,-0.009,0.032,-0.055,0.016,0.05,0.026,-0.036
FOXK1 (UniProt P85037),0.214,-1.37 (active),-1.01 (active),-0.112,0.2,-0.941,-0.759,0.615,0.054,-0.111
GABARAPL2 (UniProt P60520),0.021,0.047,-0.008,0.045,0.011,-0.019,-0.111,-0.013,-0.02,-0.009
HMGN2 (UniProt P05204),-0.138,0.156,0.069,-0.05,0.026,0.046,0.13,0.075,-0.091,0.013
IFT80 isoform 3 (UniProt Q9P2H3),-0.016,0.029,-0.091,0.094,0.01,-0.023,0.029,-0.007,0.056,0.014
GNG5 (UniProt P63218),0.022,0.033,0.019,0.049,0.028,-0.041,-0.002,-0.041,-0.073,-0.008
FEN1 (UniProt P39748),-0.087,-0.028,-0.099,0.116,-0.092,-0.139,-0.128,0.183,0.054,-0.087
GSR (UniProt P00390),-0.021,0.048,0,0.008,-0.006,-0.016,-0.025,-0.021,-0.02,0.002
IFNGR1 (UniProt P15260),0.05,-0.038,0.253,0.11,-0.215,0.051,0.056,-0.009,-0.026,0.088
GLCCI1 (UniProt Q86VQ1),-0.017,-0.016,0.002,0.082,-0.057,-0.072,0.087,-0.063,0.026,-0.051
GOLGB1 isoform 2 (UniProt Q14789),-0.056,-0.121,0.124,0.029,0.048,0,0.02,-0.001,-0.04,0.003
GPKOW (UniProt Q92917),-0.03,-0.031,-0.188,0.033,-0.107,-0.178,-0.036,0.069,0.034,-0.032
GTF2A2 (UniProt P52657),0.034,0.018,-0.003,0.026,-0.031,-0.025,-0.061,-0.025,-0.022,0.018
GNAS (UniProt Q5JWF2),-0.023,0.036,0.025,0.011,-0.004,0.012,0.029,0.069,0.021,-0.041
FBXO6 (UniProt Q9NRD1),0.042,-0.085,-0.092,-0.016,0.031,-0.038,-0.064,0.011,0.033,-0.099
H1FX (UniProt Q92522),-0.054,-0.237,0.381,0.093,0.041,0.336,0.219,0.102,0.121,0.013
HOMER1 (UniProt Q86YM7),0.032,0.045,-0.047,-0.084,0.021,0.015,0.021,0.007,0.04,-0.047
GLUD2 (UniProt P49448),0.305 (active),0.056,-0.017,-0.016,0.051,0.008,0.003,0.178,-0.117,-0.042
GEMIN5 (UniProt Q8TEQ6),-0.014,-0.035,-0.192,-0.053,-0.02,-0.216 (active),0.026,0.025,0.061,-0.019
HBZ (UniProt P02008),0.022,0.03,0.036,0,-0.041,0.011,-0.026,-0.006,-0.004,-0.025
HECTD1 (UniProt Q9ULT8),-0.184,-0.066,0.111,0.071,0.033,-0.026,0.056,-0.001,-0.154,-0.018
FBXO7 (UniProt Q9Y3I1),-0.003,0.052,-0.069,0.019,0.012,-0.025,0.068,0.028,-0.009,-0.029
